A short description of assay [1]: Nuclear factor erythroid 2-related factor 2/antioxidant responsive element (Nrf2/ARE) small molecule agonists: qHTS cell viability counter screen in human keratinocytes (AID 1919968; active = well fitted curve in the direction sought with a large enough effect in the repeat runs; an effect the other way counts as inactive or inconclusive; also: nearly all actives have a fitted effect of over 55% in size; also: potency is read from the fitted curve at half-maximal effect). The method in brief:
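Cells of the KeratinoSens line were plated at 1,500 per well and left for 5 h before compound transfer from DMSO stocks. After a 23 h incubation (37 C, 5% CO2), CellTiter-Fluor was added. Signal was taken as fluorescence intensity 1 h later.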

A short description of assay [2]: Nuclear factor erythroid 2-related factor 2/antioxidant responsive element (Nrf2/ARE) small molecule agonists: luciferase reporter gene qHTS assay in human keratinocytes (AID 1919969; also: nearly all actives have a fitted effect of over 35% in size; also: potency is read from the fitted curve at half-maximal effect). (In a reporter assay the amount or activity of a reporter protein is the signal.)
Assay [3] concerns the target Gonadotropin-releasing hormone receptor (Homo sapiens) (UniProt P30968). Briefly: Human gonadotropin-releasing hormone receptor (GnRHR) small molecule agonists, calcium flux assay in GnRHR-HEK293 cells (AID 1920063). Also: nearly all actives have a fitted effect of over 35% in size. A digest of the protocol:
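Compounds dissolved in DMSO are pin-transferred onto dye-loaded GnRHR-HEK293 cells, which were seeded 18 h before at 37 C/5% CO2. Calcium signal is read as fluorescence intensity at 1 s intervals for 3 min.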

In assay [4] the target is KiSS-1 receptor (Homo sapiens) (UniProt Q969F8). Briefly: Human kisspeptin (KISS1R) small molecule agonists, calcium flux assay in KISS1R-HEK293 cells (AID 1920064; active = well fitted curve in the direction sought with a large enough effect in the repeat runs; an effect the other way counts as inactive or inconclusive). The method in brief: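 Cell line: HEK293, stable human KISS1R. Dye loading 1 h at 37 C after 18 h culture. Read: kinetic fluorescence, 480/540 nm, 3 min at 1 s intervals.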
For orientation: Calcium assays in cells follow changes in intracellular calcium, usually with a dye or a luminescent sensor.

A short description of assay [5]: G protein-coupled receptor (GPCR) small molecule agonists, calcium flux assay: HEK293 wild type cell line counter screen (AID 1920065). The method in brief: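 Tox21 10K compounds, 15 concentrations each in triplicate, pin-transferred in DMSO onto dye-loaded cells; kinetic read at 480/540 nm for 3 min, 1 s intervals.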
The nature of assay [6]: p53 small molecule agonists, cell-based qHTS assay with human liver microsomes (AID 1963577).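 Also: p53 response element beta-lactamase reporter cells with liver microsomes plus NADPH.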 A digest of the protocol:
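With metabolic activation: human liver microsomes (0.5 mg/mL final) plus NADPH (0.5 mg/mL final) added alongside compounds to p53RE-bla cells; 16 h 37 C exposure; beta-lactamase read by LiveBLAzer fluorescence.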
In general terms: Quantitative high-throughput screening tests each substance at several concentrations.

The nature of assay [7]: p53 small molecule agonists, cell-based qHTS assay with rat liver microsomes (AID 1963578). The method in brief: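 Metabolic activation by rat liver microsomes and NADPH, each 0.5 mg/mL final, added right after compounds to p53RE-bla reporter cells (4,000/well, plated 5 h earlier). 16 h at 37 C, then LiveBLAzer substrate for 2 h at room temperature in the dark; fluorescence read-out.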

A short description of assay [8]: p53 small molecule agonists, cell-based qHTS assay with rat liver microsomes: qHTS cell viability counter screen (AID 1963580). Also: nearly all actives have a fitted effect of over 45% in size. The method in brief: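 Counter screen for cytotoxicity under metabolic activation: rat liver microsomes and NADPH, 0.5 mg/mL final each, added with compounds to p53RE-bla HCT-116 cells; 16 h at 37 C, then ATP luminescence read.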
Assay [9] in a line: p53 small molecule agonists, cell-based qHTS assay: qHTS cell viability counter screen (AID 1963581). Also: nearly all actives have a fitted effect of over 45% in size. The method in brief:
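ATP content measured by luminescence in HCT-116 p53RE-bla cells treated 16 h at 37 C, same wells as the reporter screen.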

Assay [10] has as its target 5-hydroxytryptamine receptor 2A (Homo sapiens) (UniProt P28223). Nature of the assay: 5-hydroxytryptamine receptor 2A (HTR2A) small molecule agonists, cell-based qHTS assay (AID 1963587). Also: nearly all actives have a fitted effect of over 30% in size. Also: potency is read from the fitted curve at half-maximal effect. A digest of the protocol:
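HTR2A-CHO cells, plated 18 h at 37 C/5% CO2, dye-loaded 1 h at 37 C; compounds in DMSO added by pin tool (agonist mode). Intracellular calcium flux read as kinetic fluorescence on FDSS over 2 min at 1 s intervals.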

Assay [11] concerns the target Muscarinic acetylcholine receptor M1 (Homo sapiens) (UniProt P11229). Nature of the assay: Cholinergic receptor muscarinic 1 (CHRM1) small molecule agonists, cell-based qHTS assay (AID 1963589). Also: nearly all actives have a fitted effect of over 35% in size. The method in brief:
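Homogeneous fluorescence calcium flux, agonist mode. Human M1-expressing CHO cells; compound dosed at 15 concentrations, three independent runs; signal sampled every 1 sec.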

Assay [12] is described as follows: cAMP Responsive Elements (CRE) small molecule agonists, cell-based qHTS assay (AID 1963590). The method in brief: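 HEK 293T cells stably bearing CRE-bla were plated at 2,000 cells per well and rested 18 h. Compounds, positive controls or DMSO were added for 3 h at 37 C. LiveBLAzer B/G substrate was then loaded for 2 h at room temperature.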
A short description of assay [13]: cAMP Responsive Elements (CRE) small molecule antagonists, cell-based qHTS assay (AID 1963591; active = well fitted inhibition curve with a large enough effect in the signal ratio in the repeat runs, not every such curve was filed as active; the % refers to the signal ratio; also: potency is read from the fitted curve at half-maximal effect). The method in brief:
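First, CRE-bla HEK293T cells settled 18 h at 37 C. Next, compound and 0.25 uM final NKH477 were applied for 3 h. Last, LiveBLAzer B/G substrate was loaded for 2 h at room temperature.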

For assay [14], the target named is Beta-2 adrenergic receptor (Homo sapiens) (UniProt P07550). Nature of the assay: Adrenergic beta2 receptor (ADRB2) small molecule antagonists, cell-based qHTS assay (AID 1963592). Also: series mostly up to about 92 µM; nearly all actives have a fitted effect of over 50% in size. A digest of the protocol:
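Assay format: CHO-ADRB2 cells, 18-20hr seeding at 37C/5% CO2, then compound plus 1nM isoproterenol agonist mix for 0.5hr RT. Homogeneous time-resolved fluorescence cAMP detection after 1hr, expressed as 665/615 nm ratio.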

Assay [15] concerns the target D(2) dopamine receptor (Homo sapiens) (UniProt P14416). Nature of the assay: Dopamine D2 receptor (DRD2) small molecule antagonists, cell-based qHTS assay (AID 1963595; active = well fitted inhibition curve with a large enough effect in the signal ratio in the repeat runs, with a control signal flat; the % refers to the signal ratio). The method in brief: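 HEK293 cells stably expressing DRD2 were preincubated with 0.1 mM Ro20-1724, then with compound for 10 min at room temperature. Cells were stimulated with 200 nM NKH477 plus 12 nM quinpirole for 30 min, and cAMP was read by HTRF.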

Assay [16] is described as follows: p53 small molecule agonists, cell-based qHTS assay with human liver microsomes: qHTS cell viability counter screen (AID 1963579). Also: nearly all actives have a fitted effect of over 45% in size. The method in brief:
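Metabolic activation used human liver microsomes and NADPH, both 0.5 mg/mL final, over 16 hours at 37 C on p53RE-bla cells (4,000/well). Cytotoxicity measured by CellTiter-Glo luminescence, 30 min at room temperature.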

Assay [17] is described as follows: p53 small molecule agonists, cell-based qHTS assay (AID 1963582; active = well fitted activation curve with a large enough effect in the signal ratio in the repeat runs, not every such curve was filed as active; the % refers to the signal ratio). The method in brief:
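16 h compound exposure (37 C) of p53 response element–bla cells, preceded by 5 h recovery at 37 C/5% CO2; read-out via LiveBLAzer B/G FRET substrate, 2 h RT, fluorescence intensity.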

The target of assay [18] is 5-hydroxytryptamine receptor 2A (Homo sapiens) (UniProt P28223). Briefly: 5-hydroxytryptamine receptor 2A (HTR2A) small molecule antagonists, cell-based qHTS assay (AID 1963586). Also: nearly all actives have a fitted effect of over 45% in size. Also: potency is read from the fitted curve at half-maximal effect. A digest of the protocol: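 CHO cells stably expressing human HTR2A were plated for 18 h at 37 C, then loaded with calcium dye for 1 h. Compounds were preincubated 5 min at room temperature before DOI (4 nM solution) was added. Kinetic fluorescence was read for 3 min.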

For assay [19], the target named is Muscarinic acetylcholine receptor M1 (Homo sapiens) (UniProt P11229). Briefly: Cholinergic receptor muscarinic 1 (CHRM1) small molecule antagonists, cell-based qHTS assay (AID 1963588). Also: nearly all actives have a fitted effect of over 40% in size. The method in brief: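 Compounds were tested at 15 concentrations in three independent runs. Dye-loaded CHRM1-CHO cells were exposed 5 min at room temperature before stimulation by acetylcholine added at 50nM. Intracellular calcium was read kinetically on FDSS for 3 min.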

In assay [20] the target is D(2) dopamine receptor (Homo sapiens) (UniProt P14416). Briefly: Dopamine D2 receptor (DRD2) small molecule agonists, cell-based qHTS assay (AID 1963594). Also: nearly all actives have a fitted effect of over 35% in size. The method in brief: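 HEK293 cells stably expressing DRD2 were cultured 24 h at 37 C, then given Ro20-1724 (0.1 mM final) and compounds for 10 min at room temperature. NKH477 (200nM) was then added for 30 min. cAMP was read by HTRF.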

Where “and” joins values, the source holds several entries; their conditions need not be identical. Equal entries are not always repeated. Results filed as inconclusive are left out. Some compounds were tested as several samples or in several runs, with calls that do not always agree. Calls of active or inactive are those of the source. Unless noted, calls follow the shape of the full dose curve.

Chain of D(2) dopamine receptor (Homo sapiens) (P14416 whole entry, looked up): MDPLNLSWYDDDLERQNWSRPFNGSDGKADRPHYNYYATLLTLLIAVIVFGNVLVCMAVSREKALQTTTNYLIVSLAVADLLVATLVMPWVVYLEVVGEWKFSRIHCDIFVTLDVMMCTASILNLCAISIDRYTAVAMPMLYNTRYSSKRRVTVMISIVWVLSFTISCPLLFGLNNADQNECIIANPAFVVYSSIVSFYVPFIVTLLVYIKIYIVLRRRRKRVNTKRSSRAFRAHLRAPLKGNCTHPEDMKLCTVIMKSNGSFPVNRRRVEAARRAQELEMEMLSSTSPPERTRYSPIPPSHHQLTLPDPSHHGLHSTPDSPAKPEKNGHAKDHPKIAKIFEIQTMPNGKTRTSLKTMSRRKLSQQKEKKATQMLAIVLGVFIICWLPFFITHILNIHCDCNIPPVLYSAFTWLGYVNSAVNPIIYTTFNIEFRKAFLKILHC
Chain of Gonadotropin-releasing hormone receptor (Homo sapiens) (P30968 whole entry, looked up): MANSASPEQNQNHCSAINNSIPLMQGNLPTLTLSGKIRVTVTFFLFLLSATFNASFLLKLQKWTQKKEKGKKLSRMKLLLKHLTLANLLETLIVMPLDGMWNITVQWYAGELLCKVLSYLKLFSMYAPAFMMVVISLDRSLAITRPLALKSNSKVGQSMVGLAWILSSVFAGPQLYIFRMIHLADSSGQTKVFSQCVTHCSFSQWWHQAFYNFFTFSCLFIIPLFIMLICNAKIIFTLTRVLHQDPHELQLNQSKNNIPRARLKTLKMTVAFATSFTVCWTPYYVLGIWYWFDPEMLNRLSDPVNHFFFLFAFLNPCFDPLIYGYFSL
Chain of 5-hydroxytryptamine receptor 2A (Homo sapiens) (P28223 whole entry, looked up): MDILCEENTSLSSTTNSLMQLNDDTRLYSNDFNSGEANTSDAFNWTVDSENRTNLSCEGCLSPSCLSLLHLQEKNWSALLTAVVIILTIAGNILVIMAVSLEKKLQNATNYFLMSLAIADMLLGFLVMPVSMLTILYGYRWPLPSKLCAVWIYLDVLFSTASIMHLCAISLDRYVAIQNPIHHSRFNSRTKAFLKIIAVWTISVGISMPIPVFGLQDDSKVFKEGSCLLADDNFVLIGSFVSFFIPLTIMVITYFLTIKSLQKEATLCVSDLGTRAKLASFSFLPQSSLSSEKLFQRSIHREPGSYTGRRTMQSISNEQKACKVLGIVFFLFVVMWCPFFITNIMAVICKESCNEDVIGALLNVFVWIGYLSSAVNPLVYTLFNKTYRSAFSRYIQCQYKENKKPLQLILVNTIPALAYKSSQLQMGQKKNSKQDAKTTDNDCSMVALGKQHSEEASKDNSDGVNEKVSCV
Chain of KiSS-1 receptor (Homo sapiens) (Q969F8 whole entry, looked up): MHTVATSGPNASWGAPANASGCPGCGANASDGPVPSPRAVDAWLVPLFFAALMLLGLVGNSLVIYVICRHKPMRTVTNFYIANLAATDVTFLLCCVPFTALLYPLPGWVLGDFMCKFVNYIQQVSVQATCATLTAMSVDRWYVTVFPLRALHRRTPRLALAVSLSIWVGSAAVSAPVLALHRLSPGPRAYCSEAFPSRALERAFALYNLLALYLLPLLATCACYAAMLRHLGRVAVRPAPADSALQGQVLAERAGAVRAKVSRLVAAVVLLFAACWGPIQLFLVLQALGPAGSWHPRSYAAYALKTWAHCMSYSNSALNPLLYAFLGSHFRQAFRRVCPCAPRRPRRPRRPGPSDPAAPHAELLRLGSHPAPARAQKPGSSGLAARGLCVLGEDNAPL
Chain of Muscarinic acetylcholine receptor M1 (Homo sapiens) (P11229 whole entry, looked up): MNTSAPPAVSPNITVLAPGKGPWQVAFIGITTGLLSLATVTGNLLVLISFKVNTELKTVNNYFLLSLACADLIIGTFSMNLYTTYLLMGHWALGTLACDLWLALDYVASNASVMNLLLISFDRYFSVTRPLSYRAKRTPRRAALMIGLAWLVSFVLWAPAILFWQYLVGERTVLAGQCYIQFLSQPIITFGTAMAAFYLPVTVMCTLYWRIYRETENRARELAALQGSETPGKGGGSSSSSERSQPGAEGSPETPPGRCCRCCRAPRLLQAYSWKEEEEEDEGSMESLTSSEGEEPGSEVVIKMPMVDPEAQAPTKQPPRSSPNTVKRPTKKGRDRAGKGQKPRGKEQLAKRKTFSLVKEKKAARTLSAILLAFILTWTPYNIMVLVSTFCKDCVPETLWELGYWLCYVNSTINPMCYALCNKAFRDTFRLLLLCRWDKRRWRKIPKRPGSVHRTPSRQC
Chain of Beta-2 adrenergic receptor (Homo sapiens) (P07550 whole entry, looked up): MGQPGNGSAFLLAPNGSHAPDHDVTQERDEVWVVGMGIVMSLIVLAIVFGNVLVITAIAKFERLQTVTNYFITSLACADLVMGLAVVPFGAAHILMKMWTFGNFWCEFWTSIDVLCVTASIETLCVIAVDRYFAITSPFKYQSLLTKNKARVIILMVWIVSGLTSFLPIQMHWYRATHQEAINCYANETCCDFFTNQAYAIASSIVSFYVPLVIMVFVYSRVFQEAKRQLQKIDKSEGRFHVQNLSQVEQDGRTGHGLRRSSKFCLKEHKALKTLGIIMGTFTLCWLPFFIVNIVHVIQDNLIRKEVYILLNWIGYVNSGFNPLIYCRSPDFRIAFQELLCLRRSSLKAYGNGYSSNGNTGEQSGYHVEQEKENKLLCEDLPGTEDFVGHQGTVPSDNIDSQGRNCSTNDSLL

As for `c1ccc(N2CCNCC2)cc1`, the Potency result in assay [1], in assay [2], in assay [3], in assay [4], in assay [5] and in assay [6] was “inactive” throughout. For the same molecule, the Potency result in assay [7], in [8], in assay [9], in [11], in assay [12] and in [13] was “inactive” throughout. The Potency entry in assay [14] and in assay [15] was “inactive” in each case. For the same molecule, in assay [10], the Potency is 601 nM (active).
For `CN(C)c1ccccc1`, the Potency result in [1], in assay [2], in [3], in [4], in assay [5] and in assay [6] was “inactive” throughout. Besides, the Potency result in assay [16], in assay [8], in assay [9], in assay [17], in [18] and in [10] was “inactive” each time. The Potency entry in [19], in [11], in assay [12], in assay [13], in [14] and in assay [20] was “inactive” in each case. The Potency entry in [15] is “inactive”.
In the case of `CCC(C)c1cc([N+](=O)[O-])cc([N+](=O)[O-])c1O` (stereo not drawn), in [1], the Potency result was “inactive and 17.2 µM (active)”. The Potency entry in assay [2], in assay [3], in [4], in assay [5], in [6] and in assay [7] was “inactive” in each case. The Potency entry in assay [8], in assay [17], in assay [18], in assay [10], in assay [19] and in [11] was “inactive” throughout. In addition, the Potency entry in assay [12], in assay [14], in [20] and in [15] was “inactive” each time.
With `O=C(O)COc1ccccc1`, the Potency result in assay [1], in assay [2], in assay [3], in assay [4], in [5] and in assay [6] was “inactive” in each case. Besides, the Potency result in [7], in assay [8], in [9], in assay [17], in assay [18] and in assay [10] was “inactive” each time. The Potency result in assay [19], in assay [11], in assay [12], in assay [13], in assay [14] and in assay [20] was “inactive” throughout. For the same molecule, the Potency entry in [15] was “inactive”.
`CCOc1ccc(N)cc1`: the Potency result in assay [1], in assay [2], in [3], in [4], in assay [5] and in assay [6] was “inactive” throughout. Moreover, the Potency result in assay [7], in assay [8], in assay [9], in assay [17], in assay [10] and in assay [19] was “inactive” each time. In addition, the Potency result in [11], in assay [12], in assay [13], in [14], in assay [20] and in [15] was “inactive” in each case.
`O=C(NCc1cccnc1)Nc1ccc([N+](=O)[O-])cc1`: the Potency result in assay [1], in assay [2], in assay [3], in assay [4], in [5] and in assay [6] was “inactive” in each case. Further, the Potency entry in assay [7], in [8], in [9], in assay [17], in assay [10] and in [19] was “inactive” each time. The Potency entry in assay [11], in assay [12], in [13], in [14], in assay [20] and in [15] was “inactive” throughout. For the same molecule, in assay [18], the Potency was 3750 nM (active).
As to `C1=Cc2cccc3cccc1c23`, the Potency result in [1], in [3], in assay [4], in assay [5], in [6] and in assay [16] was “inactive” each time. For the same molecule, the Potency entry in [8], in assay [9], in assay [17], in assay [18], in [10] and in assay [19] was “inactive” throughout. The Potency entry in assay [11], in assay [12], in [13], in [14], in assay [20] and in assay [15] was “inactive” in each case. Moreover, the Potency in assay [2] was 23.9 µM (active) and inactive.
As to `O=C(O)C1C2CCC(O2)C1C(=O)O` (stereo not drawn), the Potency result in [1], in assay [2], in [3], in assay [4], in assay [5] and in [6] was “inactive” throughout. Moreover, the Potency entry in assay [7], in assay [8], in assay [17], in assay [18], in assay [10] and in [19] was “inactive” throughout. In addition, the Potency entry in assay [11], in assay [12], in [20] and in assay [15] was “inactive” each time. In addition, in assay [13], the Potency was 27.6 µM (active) and 49.9 µM (active).
